Experimental data published in PubChem BioAssay (Tox21).
Records with an inconclusive call do not appear. A number with no mark means an inactive call. Calls follow the shape of the dose curve; as a rule, active = well fitted activation curve with a large enough effect in the repeat runs; inconclusive = weak or mixed curves; inactive = flat fitted curve, though single readings scatter.

Assay: A CellTox Green Cytotoxicity Assay to monitor cytotoxicity in HEK293 cells - 24 hour (AID 1224875); also: nearly all actives have a fitted effect of over 45% in size
Conditions: CellTox Green fluorescence; series mostly up to 76.8 µM; activity change: at the top concentration
From the text: National Center for Advancing Translational Sciences [NCATS]
NIH Chemical Genomics Center [NCGC]
U.S. Environmental Protection Agency [EPA]
National Institutes of Environmental Health Sciences [NIEHS]
National Toxicology Program [NTP]
Cell-based models are critical for drug discovery. Determining the natural cytotoxic effects resulting from test compounds is an essential research activity. A CellTox Green Cytotoxicity Assay to monitor cytotoxicity in real time of continues cell culture during 40 hours of the compound treatment was used to screen Tox21 10K library compounds in Hek293 cells. CellTox Green Cytotoxicity Assay is a nonlytic, homogeneous, biofluorescent method to measure cytotoxicity in cell culture after experimental manipulation. The assay system uses a proprietary asymmetric cyanine dye that is excluded from viable cells but preferentially stains the dead cell's DNA. […] Viable cells produce no appreciable increases in fluorescence. Therefore, the fluorescence signal produced by the binding interaction with dead cell DNA is proportional to cytotoxicity.
The mixture of Hek293 cell suspension and reagents were dispensed at 600cells/6 ul/well in 1536-well tissue culture treated black solid bottom plates using a Multidrop dispenser. After the assay plates were incubated at a 37 C/5% CO2 incubator for 5 hours, 23 nL of compounds dissolved in DMSO, positive and negative controls was transferred to the assay plate by a pintool work station. The plates were incubated at 37 C for 40 hours. The fluorescence intensity were measured at 0h, 8h, 16h, 24h, 32h and 40h time points using ViewLux plate reader during compound treatment.
% is scaled to controls: 0 for no effect and ±100 for the full control effect.

Compound	activity change
O=S(=O)(O)c1cc(O)ccc1O	-8.23%
C1=C\CC/C=C\CC/1	16.4%
CCC(=O)OCCC(C)CCC=C(C)C (stereo not given)	0.749%
O=C(O)/C=C/c1ccccc1	-11.4%
CCCCCC1Nc2cc(C(F)(F)F)c(S(N)(=O)=O)cc2S(=O)(=O)N1 (stereo not given)	8.57% [at 35.3 µM, active compounds read high]
CCOC(=O)CCc1ccccc1	1.44%
C=C[Si](C)(C)O[Si](C)(C)C=C	5.79%
NC(Cc1c[nH]c2ccccc12)C(=O)O (stereo not given)	-6.27% [at 35.3 µM, active compounds read high]
O=S1(=O)CCCC1	-3.58%
CCCCC(C)C(=O)O (stereo not given)	0.569%
BrC/C=C/CBr	2.67% [at 15.8 µM, active compounds read high]
FC(F)(F)c1ccc(Cl)cc1Cl	-1.12%
Cc1cc(O)c2c(c1)C(=O)c1cccc(O)c1C2=O	-2.83% [at 35.3 µM, active compounds read high]
CN[C@@H]1[C@H](O)[C@H](NC)[C@H]2O[C@@]3(O)C(=O)C[C@@H](C)O[C@H]3O[C@@H]2[C@H]1O	-11.4% [at 35.3 µM, active compounds read high]
CCCCOC(=O)[C@@H](C)Oc1ccc(Oc2ccc(C(F)(F)F)cn2)cc1	0.821%
Nc1ccc(/C=C/c2ccc(N)cc2S(=O)(=O)O)c(S(=O)(=O)O)c1	0.201% [at 0.29 µM, active compounds read high]
OC(CCN1CCCCC1)(c1ccccc1)c1ccccc1	4.77% [at 35.3 µM, active compounds read high]
COc1cc([N+](=O)[O-])ccc1N	-9.11%
O=C(CN1CCN(Cc2ccc3c(c2)OCO3)CC1)N1c2ccccc2Sc2ccccc21	-6.96% [at 35.3 µM, active compounds read high]
CCS(=O)(=O)CCn1c([N+](=O)[O-])cnc1C	-0.0289% [at 35.3 µM, active compounds read high]

Compound	activity change
COc1ccc(NS(=O)(=O)c2ccc(N)cc2)nn1	-0.725% [at 35.3 µM, active compounds read high]
CC(=O)Nc1ncc([N+](=O)[O-])s1	5.73% [at 35.3 µM, active compounds read high]
Cc1ccccc1C(=O)N1CC/C(=N\OS(=O)(=O)O)c2ccc(Cl)cc21	-7.69% [at 35.3 µM, active compounds read high]
CO[Si](CCCS)(OC)OC	6.28%
CC(C)CCC(=O)CCC(C)C	-8.87%
CC1=CC[C@H](CC=O)C1(C)C	3.06%
CO[Si](CCCCl)(OC)OC	10.6%
C1=CCC(c2ccccc2)CC1 (stereo not given)	-0.108%
CCCCCCCCCOCC1CO1 (stereo not given)	5.05%
Nc1c(NC/C=C\COc2cc(CN3CCCCC3)ccn2)c(=O)c1=O	3.31% [at 15.8 µM, active compounds read high]
CC(=O)OC(C)(C)Cc1ccccc1	4.42%
Cc1nc2ccccc2c(=O)o1	-2.82%
O=S(=O)(O)SSS(=O)(=O)O	-0.848%
CCN1CN(CC)CN(CC)C1	-17.2%
CCCO	-4.69%
C[C@H](CCC(=O)O)[C@H]1CC[C@H]2[C@@H]3[C@H](O)C[C@@H]4C[C@H](O)CC[C@]4(C)[C@H]3C[C@H](O)[C@]12C	-0.195% [at 35.3 µM, active compounds read high]
Cc1ccccc1OCC1CO1 (stereo not given)	10.9%
CC(=O)OCCCc1ccccc1	-1.49%
NS(=O)(=O)c1cc2c(cc1Cl)NC(CC1CCCC1)NS2(=O)=O (stereo not given)	-4.98% [at 35.3 µM, active compounds read high]
O=CN1CCOCC1	1.21%
